# Measured values from PubChem BioAssay (NCI).
# The panel holds about 79,000 compounds, 15% with a hit somewhere; the sample as a whole holds those more often. Values without a mark were called inactive. Activity calls are given as the source filed them. No stated cut-off is given here; in the data, active means growth inhibition above about 70%; inactive means the rest.
# How the values were obtained:
# [1] = NCI Yeast Anticancer Drug Screen. Data for the wt1 strain (AID 149);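 further: 0% = growth of vehicle-treated wt1 cultures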; details: S. cerevisiae wt1 strain (SPY 50644) growth inhibition, hits give high values
# How it was run: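 Yeast wt1 strain exposed to compounds; growth inhibition measured relative to vehicle-treated controls.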
# [2] = NCI Yeast Anticancer Drug Screen. Data for the mgt1 strain (AID 153); details: S. cerevisiae mgt1 mutant growth inhibition, hits give high values
# How it was run: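 Compounds were applied to mgt1 mutant yeast, and growth was then compared against vehicle-treated control cultures to give percent inhibition.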
# [3] = NCI Yeast Anticancer Drug Screen. Data for the rad50 strain (AID 155);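 further: 0% = growth of vehicle-only cultures of the same strain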; details: S. cerevisiae rad50 strain growth inhibition, hits give high values
# How it was run: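 Yeast carrying a defined DNA repair defect were exposed to test compounds, and growth was compared with vehicle-treated controls to give percent inhibition.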
# [4] = NCI Yeast Anticancer Drug Screen. Data for the mec2-1 strain (AID 157); details: S. cerevisiae mec2-1 strain, hits give high values
# How it was run: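 Compounds were applied to mec2-1 yeast cells. Their growth was then compared with that of vehicle-treated cultures to give growth inhibition.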
# [5] = NCI Yeast Anticancer Drug Screen. Data for the rad14 strain (AID 159);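 further: 0% = growth of vehicle-treated control cultures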; details: S. cerevisiae rad14 strain growth inhibition, hits give high values
# How it was run: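 Yeast cells carrying a defined DNA-repair defect were exposed to compounds, and growth inhibition was calculated relative to vehicle-treated control cultures.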
# [6] = NCI Yeast Anticancer Drug Screen. Data for the sgs1 mgt1 strain (AID 161);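 further: 0% = growth of cultures given vehicle only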; details: S. cerevisiae sgs1 mgt1 strain, hits give high values
# How it was run: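 Growth of a repair-deficient yeast mutant was monitored after compound treatment and expressed as inhibition relative to vehicle-treated cultures.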
# [7] = NCI Yeast Anticancer Drug Screen. Data for the CLN2oe strain (AID 163);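 further: 0% = growth of vehicle-only control cultures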; details: S. cerevisiae CLN2oe strain, hits give high values
# How it was run: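 Cells of an engineered yeast line with disturbed cell-cycle regulation are treated with compound. Inhibition of growth is then calculated relative to the vehicle-treated reference.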
# [8] = NCI Yeast Anticancer Drug Screen. Data for the cln2 rad14 strain (AID 165);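 further: 0% = growth equal to vehicle treated cultures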; details: S. cerevisiae cln2 rad14 strain, hits give high values
# How it was run: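 Strain: cln2 rad14 yeast, altered in cell cycle control and DNA damage repair. Read-out: growth inhibition vs vehicle.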
# [9] = NCI Yeast Anticancer Drug Screen. Data for the bub3 strain (AID 167); details: S. cerevisiae bub3 mutant strain, hits give high values
# How it was run: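 Compounds were applied to a genetically altered yeast strain carrying a cell-cycle control defect. Growth inhibition was scored against vehicle-treated controls.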
# [10] = NCI Yeast Anticancer Drug Screen. Data for the wt2 strain (AID 169);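 further: 0% = growth of vehicle-treated yeast cultures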; details: S. cerevisiae wt2 strain growth inhibition, hits give high values
# How it was run: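 Growth of compound-treated yeast is measured and expressed as inhibition relative to vehicle-only controls.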
# [11] = NCI Yeast Anticancer Drug Screen. Data for the mlh1 strain (AID 171);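 further: 0% = growth of vehicle-treated control cultures of the same strain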; details: S. cerevisiae mlh1 strain growth inhibition, hits give high values
# How it was run: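 Test agents were incubated with yeast bearing a defined DNA damage repair or cell cycle control alteration; values are growth inhibition normalised to vehicle-treated cultures.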
# [12] = NCI Yeast Anticancer Drug Screen. Data for the sgs1 strain (AID 173);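 further: 0% = growth of vehicle-only control cultures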; details: S. cerevisiae sgs1 mutant, hits give high values
# How it was run: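 Strain with an altered DNA repair or cell cycle pathway exposed to compound. Growth then measured. Value = inhibition versus vehicle control.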
# [13] = NCI Yeast Anticancer Drug Screen. Data for the rad18 strain (AID 177); details: S. cerevisiae rad18 mutant growth inhibition, hits give high values
# How it was run: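 DNA-repair-defective yeast; compound treatment; growth inhibition scored against vehicle.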
# [14] = at 5.0 µM (retest, dose inferred, filed as 0.5)
# [15] = at 50.0 µM (retest, dose inferred, filed as 5.0)
smiles,measurement,setting,value
C[Si](C)(C)Cc1ccccc1C(=O)O,growth inhibition,[1]; at 1.2 µM,1%
same,growth inhibition,[1]; at 3.7 µM,1%
same,growth inhibition,[1]; at 11.0 µM,4%
same,growth inhibition,[1]; at 33.0 µM,38%
same,growth inhibition,[1]; at 100.0 µM,99% (active)
same,growth inhibition,[2]; at 1.2 µM,1%
same,growth inhibition,[2]; at 3.7 µM,6%
same,growth inhibition,[2]; at 11.0 µM,-2%
same,growth inhibition,[2]; at 33.0 µM,15%
same,growth inhibition,[2]; at 100.0 µM,99% (active)
same,growth inhibition,[3]; at 1.2 µM,4%
same,growth inhibition,[3]; at 3.7 µM,9%
same,growth inhibition,[3]; [14],2%
same,growth inhibition,[3]; at 11.0 µM,4%
same,growth inhibition,[3]; at 33.0 µM,56%
same,growth inhibition,[3]; [15],80% (active)
same,growth inhibition,[3]; at 50.0 µM,97.7% (active)
same,growth inhibition,[3]; at 100.0 µM,98% (active)
same,growth inhibition,[4]; at 1.2 µM,4%
same,growth inhibition,[4]; at 3.7 µM,4%
same,growth inhibition,[4]; [14],8%
same,growth inhibition,[4]; at 11.0 µM,8%
same,growth inhibition,[4]; at 33.0 µM,29%
same,growth inhibition,[4]; [15],86% (active)
same,growth inhibition,[4]; at 50.0 µM,97% (active)
same,growth inhibition,[4]; at 100.0 µM,98% (active)
same,growth inhibition,[5]; at 1.2 µM,1%
same,growth inhibition,[5]; at 3.7 µM,-4%
same,growth inhibition,[5]; at 11.0 µM,0%
same,growth inhibition,[5]; at 33.0 µM,32%
same,growth inhibition,[5]; at 100.0 µM,99% (active)
same,growth inhibition,[6]; [14],9%
same,growth inhibition,[6]; [15],38%
same,growth inhibition,[6]; at 50.0 µM,97.4% (active)
same,growth inhibition,[7]; at 1.2 µM,9%
same,growth inhibition,[7]; at 3.7 µM,12%
same,growth inhibition,[7]; at 11.0 µM,11%
same,growth inhibition,[7]; at 33.0 µM,20%
same,growth inhibition,[7]; at 100.0 µM,99% (active)
same,growth inhibition,[8]; [14],33%
same,growth inhibition,[8]; [15],86% (active)
same,growth inhibition,[8]; at 50.0 µM,98% (active)
same,growth inhibition,[9]; at 1.2 µM,6%
same,growth inhibition,[9]; at 3.7 µM,8%
same,growth inhibition,[9]; [14],5%
same,growth inhibition,[9]; at 11.0 µM,2%
same,growth inhibition,[9]; at 33.0 µM,6%
same,growth inhibition,[9]; [15],17%
same,growth inhibition,[9]; at 50.0 µM,97% (active)
same,growth inhibition,[9]; at 100.0 µM,97% (active)
same,growth inhibition,[10]; at 1.2 µM,-1%
same,growth inhibition,[10]; at 3.7 µM,-3%
same,growth inhibition,[10]; at 11.0 µM,-1%
same,growth inhibition,[10]; at 33.0 µM,52%
same,growth inhibition,[10]; at 100.0 µM,99% (active)
same,growth inhibition,[11]; at 1.2 µM,3%
same,growth inhibition,[11]; at 3.7 µM,12%
same,growth inhibition,[11]; at 11.0 µM,3%
same,growth inhibition,[11]; at 33.0 µM,42%
same,growth inhibition,[11]; at 100.0 µM,99% (active)
same,growth inhibition,[12]; at 1.2 µM,-1%
same,growth inhibition,[12]; at 3.7 µM,1%
same,growth inhibition,[12]; at 11.0 µM,5%
same,growth inhibition,[12]; at 33.0 µM,65%
same,growth inhibition,[12]; at 100.0 µM,99% (active)
same,growth inhibition,[13]; at 1.2 µM,2%
same,growth inhibition,[13]; at 3.7 µM,3%
same,growth inhibition,[13]; at 11.0 µM,1%
same,growth inhibition,[13]; at 33.0 µM,65%
same,growth inhibition,[13]; at 100.0 µM,97% (active)
